# Experimental data as given in PMC8384837, “Expanding the binding specificity for RNA recognition by a PUF domain”.
# What was measured:
# Experiment in all cases: yeast three-hybrid, YBZ-1, SC-Leu-His + 0.5 mM 3-AT, 4 days
# Settings in all cases: tags: N-Gal4 AD-HA kept; label: inside an RPR1-promoter hybrid RNA with tandem MS2 sites; ssRNA
# [1] = molecular target: PUM1 PUF domain R3-ARP (Homo sapiens, UniProt Q14671 828-1176, C935A;Q939P)
# Procedure, shortened: (§1)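 Pumilio-1 PUF domain libraries, randomized (NNK) at the three base-contacting residues of each repeat, were co-expressed with matching RNA elements from a centromeric plasmid in strain YBZ-1 (LexA–MS2 coat fusion, HIS3 reporter). Transformants were plated on SC-Leu (input) and SC-Leu-His + 0.5 mM 3-AT (selection) for four days, and repeat regions were PCR-amplified and Illumina-sequenced. The interaction score is the log2 change in variant frequency from input to selection, with pseudocount 1 where absent.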
# [2] = molecular target: T1, PUM1 PUF domain R6-AFS (Homo sapiens, UniProt Q14671 828-1176, N1043A;Y1044F;Q1047S)
# T1 sequence: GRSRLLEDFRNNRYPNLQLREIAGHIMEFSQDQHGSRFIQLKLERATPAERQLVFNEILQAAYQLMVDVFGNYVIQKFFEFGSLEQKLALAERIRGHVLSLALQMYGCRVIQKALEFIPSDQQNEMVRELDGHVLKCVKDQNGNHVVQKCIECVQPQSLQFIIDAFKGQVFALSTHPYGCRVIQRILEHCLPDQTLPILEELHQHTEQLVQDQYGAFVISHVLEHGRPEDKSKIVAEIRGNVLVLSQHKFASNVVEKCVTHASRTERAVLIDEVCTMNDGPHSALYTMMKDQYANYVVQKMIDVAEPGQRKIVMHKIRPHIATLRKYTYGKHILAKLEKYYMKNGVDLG
# Procedure, shortened: as §1
# [3] = molecular target: PUM1 PUF domain R4-TRQ (Homo sapiens, UniProt Q14671 828-1176, N971T;H972R)
# Procedure, shortened: as §1
# [4] = molecular target: PUM1 PUF domain R4-EYD (Homo sapiens, UniProt Q14671 828-1176, N971E;H972Y;Q975D)
# Procedure, shortened: as §1
# [5] = molecular target: PUM1 PUF domain R3-PWF (Homo sapiens, UniProt Q14671 828-1176, C935P;R936W;Q939F)
# Procedure, shortened: as §1
# [6] = molecular target: PUM1 PUF domain R1-RNS (Homo sapiens, UniProt Q14671 828-1176, S863R;R864N;Q867S)
# Procedure, shortened: as §1
# [7] = molecular target: PUM1 PUF domain R3-RTG (Homo sapiens, UniProt Q14671 828-1176, C935R;R936T;Q939G)
# Procedure, shortened: as §1
# [8] = molecular target: PUM1 PUF domain R1-YAR (Homo sapiens, UniProt Q14671 828-1176, S863Y;R864A;Q867R)
# Procedure, shortened: as §1
# [9] = molecular target: PUM1 PUF domain R1-RQQ (Homo sapiens, UniProt Q14671 828-1176, S863R;R864Q)
# Procedure, shortened: as §1
# [10] = molecular target: PUM1 PUF domain R3-IFE (Homo sapiens, UniProt Q14671 828-1176, C935I;R936F;Q939E)
# Procedure, shortened: as §1
sequence,measurement,setting,value
GGCUAGAACUAGUGGAUCCCCCGGCGCCCGGCGGCUCGAGCCCGGGUAAGUGUAAAUAGUCUGCAUGCCGCCGGGCGCCAUGCCUGCAGGUCGACUCUAGAAAACAUG,binding signal,[1],4.92 log2 enrichment (interaction score)
same,binding signal,[2],1.74 log2 enrichment (interaction score)
same,binding signal,[3],4.68 log2 enrichment (interaction score)
same,binding signal,[4],2.77 log2 enrichment (interaction score)
same,binding signal,[5],3.15 log2 enrichment (interaction score)
GGCUAGAACUAGUGGAUCCCCCGGCGCCCGGCGGCUCGAGCCCGGGUAAGUGUAAAUGGUCUGCAUGCCGCCGGGCGCCAUGCCUGCAGGUCGACUCUAGAAAACAUG,binding signal,[6],0.7 log2 enrichment (interaction score)
GGCUAGAACUAGUGGAUCCCCCGGCGCCCGGCGGCUCGAGCCCGGGUAAGUGUAAUUAGUCUGCAUGCCGCCGGGCGCCAUGCCUGCAGGUCGACUCUAGAAAACAUG,binding signal,[1],1.4 log2 enrichment (interaction score)
same,binding signal,[7],2.9 log2 enrichment (interaction score)
same,binding signal,[5],1.18 log2 enrichment (interaction score)
GGCUAGAACUAGUGGAUCCCCCGGCGCCCGGCGGCUCGAGCCCGGGUAAGUGUAAAUUGUCUGCAUGCCGCCGGGCGCCAUGCCUGCAGGUCGACUCUAGAAAACAUG,binding signal,[8],5.79 log2 enrichment (interaction score)
GGCUAGAACUAGUGGAUCCCCCGGCGCCCGGCGGCUCGAGCCCGGGUAAGUGUAAAUCGUCUGCAUGCCGCCGGGCGCCAUGCCUGCAGGUCGACUCUAGAAAACAUG,binding signal,[9],3.45 log2 enrichment (interaction score)
same,binding signal,[6],2.4 log2 enrichment (interaction score)
same,binding signal,[8],6.19 log2 enrichment (interaction score)
GGCUAGAACUAGUGGAUCCCCCGGCGCCCGGCGGCUCGAGCCCGGGUAAGUGUAAGUAGUCUGCAUGCCGCCGGGCGCCAUGCCUGCAGGUCGACUCUAGAAAACAUG,binding signal,[1],1.52 log2 enrichment (interaction score)
same,binding signal,[10],5.39 log2 enrichment (interaction score)
GGCUAGAACUAGUGGAUCCCCCGGCGCCCGGCGGCUCGAGCCCGGGUAAGUGAAAAUAGUCUGCAUGCCGCCGGGCGCCAUGCCUGCAGGUCGACUCUAGAAAACAUG,binding signal,[2],3.01 log2 enrichment (interaction score)
